Test results: paper PMC4336329 (PLoS ONE, 2015)
About 14,000 (4.5%) of roughly 310,000 compounds showed an effect of 50% or more. The effect is printed as a negative number. The entries come from a sample that favours strong results as a whole.

Molecular target: human ether-à-go-go-related gene (hERG) potassium channel (human, UniProt Q12809)
Test: primary screen, population patch clamp on CHO cells stably expressing hERG; higher = less effect of the substance
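Also: peak tail current of the secondary pulse compared with the same well before compound.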

Sequence of human ether-à-go-go-related gene (hERG) potassium channel (Q12809 whole entry, looked up): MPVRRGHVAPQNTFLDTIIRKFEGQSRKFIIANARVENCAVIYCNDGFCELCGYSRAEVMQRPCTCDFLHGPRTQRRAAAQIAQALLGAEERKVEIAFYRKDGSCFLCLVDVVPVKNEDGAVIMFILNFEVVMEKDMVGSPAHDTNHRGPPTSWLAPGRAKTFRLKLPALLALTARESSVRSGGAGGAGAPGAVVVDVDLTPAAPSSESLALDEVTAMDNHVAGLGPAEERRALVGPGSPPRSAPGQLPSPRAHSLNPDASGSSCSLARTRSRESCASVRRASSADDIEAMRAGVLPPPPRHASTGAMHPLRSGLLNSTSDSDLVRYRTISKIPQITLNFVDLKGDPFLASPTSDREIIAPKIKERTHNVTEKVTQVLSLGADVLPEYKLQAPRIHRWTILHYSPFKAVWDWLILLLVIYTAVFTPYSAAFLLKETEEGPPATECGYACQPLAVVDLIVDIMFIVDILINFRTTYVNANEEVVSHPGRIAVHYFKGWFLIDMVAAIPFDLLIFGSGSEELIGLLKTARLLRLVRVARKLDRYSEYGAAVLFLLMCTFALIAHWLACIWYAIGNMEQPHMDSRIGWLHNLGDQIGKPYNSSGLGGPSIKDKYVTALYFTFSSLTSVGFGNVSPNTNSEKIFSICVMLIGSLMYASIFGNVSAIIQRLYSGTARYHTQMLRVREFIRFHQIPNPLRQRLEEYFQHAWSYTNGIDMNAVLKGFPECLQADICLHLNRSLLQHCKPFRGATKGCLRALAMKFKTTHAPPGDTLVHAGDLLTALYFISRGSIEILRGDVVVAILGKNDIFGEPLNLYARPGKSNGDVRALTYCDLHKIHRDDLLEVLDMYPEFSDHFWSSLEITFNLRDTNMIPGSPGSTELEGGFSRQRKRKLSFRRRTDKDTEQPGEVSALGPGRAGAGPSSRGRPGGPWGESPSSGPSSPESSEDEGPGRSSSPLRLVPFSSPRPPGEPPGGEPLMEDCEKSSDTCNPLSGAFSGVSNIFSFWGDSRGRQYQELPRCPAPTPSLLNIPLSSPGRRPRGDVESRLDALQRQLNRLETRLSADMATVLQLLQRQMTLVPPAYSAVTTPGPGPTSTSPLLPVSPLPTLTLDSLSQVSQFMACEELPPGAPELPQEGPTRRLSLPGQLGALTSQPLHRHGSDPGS

SMILES | hERG current change (%, negative = inhibition) at 10uM
Cc1csc(NC(=O)CCCNC(=O)c2ccc(Cl)cc2)n1 | -23.6%
COc1ccc(N2CCN(C(CNC(=O)c3cccc(Cl)c3)c3cccnc3)CC2)cc1 (stereo not shown) | -38.7%
O=C(CSc1nnc(C2CC2)n1CC1CCCO1)Nc1cccc(Cl)c1 (stereo not shown) | -56.1%
OC(COc1ccc2c(c1)CCC2)CN1CCN(c2ccccc2F)CC1 (stereo not shown) | -14.6%
Cc1cccc(CN2CCN(C3CCCC3)C(CCO)C2)n1 (stereo not shown) | 3.1%
CSc1cccc(NC(=O)N2CCN(C)CC2)c1 | -31.1%
O=C(O)Cc1ccc(NS(=O)(=O)c2ccccc2Cl)cc1 | 24.4%
Cc1ccc(S(=O)(=O)N(C)C)cc1NC(=O)COC(=O)Cc1cccs1 | -74.5%
COc1cccc(C2NC(CC(C)C)(C(=O)O)C3C(=O)N(Cc4ccccc4)C(=O)C23)c1O (stereo not shown) | 10.2%
Cc1ccc(NC(=O)COC(=O)Cc2c[nH]c3ccccc23)cc1C | -7.15%
C=CCc1cccc(C=Nc2ccc(Br)cc2)c1O | -4.96%
O=C(Cc1c(F)cccc1Cl)Nc1ccccc1C(=O)N1CCOCC1 | 3.32%
CCOc1ccc(C(=O)NCCNC(=O)c2ccc(OCC)cc2)cc1 | 9.15%
CC(C)CCNC(=O)c1cc(-c2ccco2)nc2ccccc12 | 6.45%
COc1ccc(-c2csc(NC(=O)C3CC(=O)N(Cc4ccco4)C3)n2)cc1 (stereo not shown) | -70.4%
COc1ccc(CN2CCN(C(=O)CCC(=O)Nc3nnc(CC(C)C)s3)CC2)cc1F | -17.9%
CC(C)Nc1nnc(SCC(=O)Nc2ccc3c(c2)C(=O)c2ccccc2C3=O)s1 | -2.55%
COc1ccc(N2CCN(C(=O)c3cc(C)on3)CC2)cc1 | 6.64%
CC(C)c1ccc(O)c(NC(=O)c2cccnc2)c1 | 6.07%
CC(Cc1n[nH]c(=S)n1N)c1ccccc1 (stereo not shown) | 19.8%
CCc1cccc2c(C(=O)COC(=O)c3nccnc3N)c[nH]c12 | -5.69%

SMILES | hERG current change (%, negative = inhibition) at 10uM
O=c1[nH]c(=O)n(CCC2=CCCCC2)c(O)c1/C=N/N1CCOCC1 | -21.6%
COc1ccc(CNC(=O)C(C#N)c2nc3ccccc3nc2N2CCCC2)cc1 (stereo not shown) | 10.1%
CC(C)CN(CCNC(=O)CN1N=C(c2ccc(Cl)cc2)CCC1=O)CC(C)C | -42.4%
CCCCNCc1cc(Br)c(OCC(=O)NCc2ccccc2)c(OC)c1.Cl | -39.4%
O=C(CSc1nc(=O)n(CCCN2CCOCC2)c2c1CCCC2)Nc1ccccc1Cl | -42.9%
C#Cc1ccc(CN2CCC(Oc3ccc(C(=O)NCc4ccccn4)cc3)CC2)cc1 | -25%
O=C(NCc1ccc(F)cc1)C(C(=O)NCc1ccc(F)cc1)c1ncc(C(F)(F)F)cc1Cl | 1.56%
COc1ccc(Nc2nc(NC(C)(C)C)nc(N3CCOCC3)n2)c(OC)c1 | -25.3%
O=C(NCc1cccs1)C1CCN(S(=O)(=O)c2cccc([N+](=O)[O-])c2)CC1 | -15.7%
CCCn1nnc(NC(=O)c2ccc(OC)cc2)n1 | 2.42%
O=C(COc1ccc(Br)cc1CO)Nc1ccccc1F | -2.36%
CCC1=NN2C(=N)/C(=C\c3cccn3-c3ccc(C)c(C)c3)C(=O)N=C2S1 | -6.32%
Oc1ccccc1CNc1nc2ccccc2n1CCN1CCCCC1 | -2.31%
CC(NC(=O)CCCn1cc([N+](=O)[O-])cn1)c1ccccc1 (stereo not shown) | -3.6%
COc1cccc(C2C=C(c3ccc(OC)cc3OC)Nc3nnnn32)c1 (stereo not shown) | 1.76%
O=C(NCCC1=CCCCC1)C1CCCN(S(=O)(=O)c2ccccc2)C1 (stereo not shown) | 6.97%
O=C1CN(C(=O)c2ccccc2Br)C(c2ccc(F)cc2)c2cc(F)ccc2N1 (stereo not shown) | -61.6%
COc1ccc(N2CC(C(=O)N/N=C/c3ccc([N+](=O)[O-])cc3)CC2=O)cc1 (stereo not shown) | -59.5%
CC(C)CC(=O)Nc1c2c(nn1-c1cccc(Cl)c1)CS(=O)(=O)C2 | -40.8%
COc1ccccc1NC(=O)CSc1nc2ccccc2c(=O)n1CCNC(C)=O | -62.2%
Cn1c(C(=O)NCCCN2CCN(c3ccccc3F)CC2)cc2c(=O)n(C)c3ccccc3c21 | -11.7%

SMILES | hERG current change (%, negative = inhibition) at 10uM
CN1C2C=C(N(CCc3c[nH]c4ccccc34)C(=O)c3ccc(Cl)cc3)CC1CC2.Cl (stereo not shown) | -67%
Cc1nc(N2CCN(C)CC2)c2c3c(sc2n1)CCCC3 | -11.4%
Cc1cccc(NC(=S)NC2CC3CCCC(C2)N3Cc2ccccc2)c1C (stereo not shown) | -10.4%
O=C(CCc1nnc2n(Cc3ccc(F)cc3)c(=O)c3ccccc3n12)NCCN1CCOCC1 | -20.3%
CC(Oc1ccccc1)C(=O)N1CCC2(CC1)Oc1ccc(Cl)cc1C(=O)C21CC(c2ccccc2)=NO1 (stereo not shown) | 7.46%
O=C(Cn1cnc([N+](=O)[O-])n1)N/N=C/c1ccccc1O | 14.4%
O=C(O)C(Cc1c[nH]c2ccccc12)NS(=O)(=O)c1ccc(Br)cc1 (stereo not shown) | 8.36%
COc1ccc(C2=NN(C(=O)CSc3nc(=O)n4cccc(C)c4n3)C(c3ccc(C)cc3)C2)cc1 (stereo not shown) | 4.53%
Cc1nnc(-c2cnn(C)c2N)n1Cc1ccc2c(c1)OCO2 | 5.96%
Cc1cc(=O)oc2c3c(cc(OCC(=O)NCc4ccncc4)c12)OC(C)(C)CC3 | -27.7%
CCN(CC)CCN(Cc1cc2cc(C)ccc2[nH]c1=O)C(=O)Nc1ccccc1OC | -62.2%
CC1C(=O)N2CCCc3cc(NC(=O)C4CCCCC4)cc1c32 (stereo not shown) | 4.17%
OCCOc1cccc(CN2CCC(CO)(CCOc3ccccc3)CC2)c1 | -51.3%
O=C(NCc1ccco1)c1cc(-c2ccccc2)nc2ccccc12 | -16.5%
O=C(NCCN1CCCCCC1)c1ccc(CS(=O)(=O)c2ccc(Br)cc2)o1 | -57.4%
CCc1cccc2c1Sc1ccccc1CC2N1CCNCC1.CS(=O)(=O)O (stereo not shown) | -31.1%
CN(C)CC/C=C1/c2ccccc2Sc2ccc(Cl)cc21 | -8.11%
Cc1ccc(OCC(O)CN2CCN(CC(O)COc3ccc(C)cc3)CC2)cc1 (stereo not shown) | -63.9%
COc1cc2[nH]c(=S)n(Cc3ccccc3)c(=O)c2cc1OC | 11.4%
CNC(=O)NC(=O)COC(=O)CCc1nc(=O)c2ccccc2n1C | -19.2%
OCCOCCn1c(C(CO)Nc2nc(-c3ccccc3Br)cs2)nc2ccccc21 (stereo not shown) | -72%

SMILES | hERG current change (%, negative = inhibition) at 10uM
COC(=O)c1cc2ccsc2n1CC(=O)NCC1CCCO1 (stereo not shown) | 10.6%
CN(C)c1nnnn1-c1ccc(Cl)cc1Cl | 0.276%
O=C(NCc1nnc(SCC(=O)N2CCCC2)o1)c1ccc(F)cc1 | 14.3%
Cc1ccc(Nc2nc(Oc3ccc(OCc4ccccc4)nn3)nc(N3CCOCC3)n2)cc1 | 3.53%
C#Cc1ccc(CN2CCC(N3CCC(C(=O)NCc4ccccn4)CC3)CC2)cc1 | -72.2%
CC(=O)c1cccc(NC(=O)NCc2cccnc2)c1 | 12.2%
CCCCc1ccc(NC(=O)CSc2nc(=O)n(CCN(CC)CC)c3c2CCCC3)cc1 | -66.7%
Cn1c(CCN2CCCCC2)nc2cc(NC(=O)Nc3ccccc3)ccc21 | -28%
NC(=O)[C@@H]1CCCN1Cc1nc(Cc2ccccc2Cl)no1 | 14.5%
C=CCOC(=O)C1=C[C@H](c2ccc(Br)cc2)[C@@H](CCCO)[C@H](OCC)O1 | -55.3%
C=CCn1c(CCNC(=O)c2cccs2)nnc1SCC(=O)Nc1cccc(C(C)=O)c1 | 7.23%
Cc1ccc(-c2csc(NC(=O)C3CC(=O)N(Cc4ccco4)C3)n2)cc1 (stereo not shown) | -25.5%
CC1Sc2ccc(S(=O)(=O)N3CCC(C(=O)NCc4ccc(Cl)cc4)CC3)cc2NC1=O (stereo not shown) | -5.58%
S=C(Nc1cccc(Cl)c1)N(CCCN1CCCC1)Cc1cccn1Cc1ccc(Cl)cc1 | -22.7%
O=C(CCC(=O)N1CCN(C(=O)c2ccco2)CC1)c1ccc(F)cc1 | -66.7%
CCOC(=O)C1CCN(C(=O)C2CCCN(S(=O)(=O)c3ccc(OCC)c(Cl)c3)C2)CC1 (stereo not shown) | -40.8%
CC1CCCCN1CCNC(=O)C1CCN(S(=O)(=O)c2cccc3nsnc23)CC1 (stereo not shown) | 2.44%
O=C(Nc1ncc(C(F)(F)F)cc1Cl)C1COc2ccccc2O1 (stereo not shown) | -3.76%
COc1ccc(Nc2nc(-c3cccs3)nc3ccccc23)cc1S(=O)(=O)N1CCOCC1 | -17.5%
